# Assay results taken from ChEMBL document CHEMBL4513216, “Probing the Open Global Health Chemical Diversity Library for Multistage-Active Starting Points for Next-Generation Antimalarials” (ACS Infect Dis, 2020).
# Hit rate of the full screen: of about 69,000 compounds, about 8,600 (12%) showed an effect of 50% or more. Many of the other results were omitted from the sample, so strong results are more common in it than they were.
# Tested on: Plasmodium berghei
# Assay: Screen against P. berghei liver stage (PbLuc), transformed with Luciferase, at 10uM
# Assay type: functional, HepG2
# Conditions: tested at 10 uM
row,Compound,INHIBITION [%]
1,CC(C)CN1C(=O)C[C@@H]2[C@@H]1CCN2Cc1cccc(C#N)c1,63.7
2,CN(C)C(c1ccccn1)C1CCC(CNC(=O)C2CC2)CC1 (configuration not stated),-103
3,CN1CCC(N(C)CCC(=O)N2CCC(Cc3ccc(F)cc3)CC2)C1 (configuration not stated),66.4
4,CCc1ccc(C2CCCCCN2C(=O)CNC(=O)NC2CC2)o1 (configuration not stated),68
5,CC(C)NC1CCN(CCc2ccc3c(c2)CCO3)CC1,35.1
6,Cn1nc(Br)c2c(NCCS(N)(=O)=O)ncnc21,36.4
7,Cn1ccnc1SCCNc1nccc(C(F)(F)F)n1,-1.16
8,O=C(c1ccco1)N1CCC2(CC1)CCN(c1ncccn1)CC2,-7.28
9,CC(=O)Nc1ccc(CNc2cccc(OCCF)c2)cc1,25.2
10,CCN(Cc1ccco1)C(=O)c1cc(OC)c2c(c1)OCCO2,10.3
11,C=C(C)CN1CCC(NC(=O)Nc2cc(C(N)=O)ccc2OC)CC1,32.5
12,CC(C)N(C)CC(=O)NCC(Cc1ccc(F)cc1)C(N)=O (configuration not stated),-16
13,N#Cc1csc(CN(CC(=O)N2CCCC2)CC2CCCO2)c1 (configuration not stated),70.9
14,Cc1ccc2nc(NCCN3CCOCC3)n(C)c(=O)c2c1,-22.4
15,Cc1cccc(C)c1OCCNC(=O)NC(C)c1nncn1C (configuration not stated),50.4
16,CC(C)c1ccc(-n2ncc(C(=O)N(C)C3CCN(C)CC3)c2N)cc1,-29
17,Cc1n[nH]c(C)c1CN1CCC(c2cc(C(C)C)n[nH]2)CC1,13.9
18,COCC(=O)N1CCOC(c2cccc(-c3cncnc3)n2)C1 (configuration not stated),38.2
19,CCOc1ccc(Cl)c(C(=O)N2CCN(C(=O)OC)CC2)n1,-6.44
20,Cc1noc(C)c1CN1C[C@@H](N(C)Cc2ccco2)[C@H]2OCCC[C@H]21,20.6
21,Cc1nc(CCC(=O)NC2CCC2)cc(C2CCNCC2)n1,33.5
22,Cc1ccc(C2CCCN(S(C)(=O)=O)C2)nc1 (configuration not stated),6.75

row,Compound,INHIBITION [%]
1,COc1ccc(CN(C)C2CCN(C(=O)C(C)C)CC2)c2cccnc12,8.97
2,Cc1nnc(C(C)NCC2(c3ccc(F)cc3)CCCCC2)o1 (configuration not stated),-14.6
3,COCCOc1ccc(CNC2CCc3ncnn3C2)cc1OC (configuration not stated),49.5
4,CCOCCN1CCN(CC(=O)N2CCCC2)CC1CC (configuration not stated),31.9
5,CCN(CC)S(=O)(=O)N1CCc2nc(C3CCNCC3)ncc2C1,32.3
6,CN1CC[C@H]2CN(C(=O)c3csc(Cc4ccccc4)n3)C[C@H]21,22.9
7,CCN(C(=O)CCCOc1ccccc1F)c1ccncc1,-26.8
8,CS(=O)(=O)N1CCN(c2cc(-n3cccc3)ncn2)CC1,38.3
9,COc1ccc(S(=O)(=O)N2CCC(Cn3ccnc3)CC2)cc1,8.46
10,CN(C)S(=O)(=O)N1C[C@H]2CC[C@@H](C1)N(Cc1ccc3[nH]ccc3c1)C2,31.6
11,Cn1ccnc1C1CCN(C(=O)COCC(F)(F)C(F)F)CC1,59.1
12,CN(Cc1ccc(-n2cccn2)cc1)Cc1cnc(N(C)C)nc1,37.4
13,Cc1nonc1-c1nc(C(C)C)nn1-c1ccc2c(c1)OCO2,82
14,CN(C)c1ccc(C(=O)NCCCc2ccccn2)cn1,62.8
15,CCC[C@H]1CN(Cc2nccn2C)C[C@@H]1NC(=O)C1(COC)CCC1,31.2
16,COC(=O)CC1CCN(C(=O)c2ccccc2-n2nnnc2C)CC1,9.57
17,Cc1cc(-n2nc(C3CC3)nc2-c2csnn2)ccn1,19.5
18,Cc1ccc(C)c(NC(=O)c2cc(S(=O)(=O)N3CCSCC3)c[nH]2)c1,32
19,CCc1csc(C2CCCN(C(=O)c3ccco3)C2)n1 (configuration not stated),19.6
20,Cc1ccc(-c2cccc(N3CCC(NC4CCOCC4)CC3)c2)cc1,39.3
21,CN(Cc1ccncc1)c1cncc(Br)c1,33.4
22,Cc1ccc(CN2CCC3(CC2)CC(CC(=O)NC(C)C)CO3)s1 (configuration not stated),-62.7

row,Compound,INHIBITION [%]
1,CC(=O)Nn1c(C)cc(CN2CCC(C(=O)N3CCCC3)CC2)c1C,52.8
2,Cc1nc(CN2CC3(CCN(c4ncccn4)C3)CC2=O)cs1 (configuration not stated),18.2
3,CC(C)Cc1noc(CN2CCCC2c2noc(C3CC3)n2)n1 (configuration not stated),-31.5
4,Cc1ccc(C(=O)N2C[C@H]3CC[C@@H](C2)N(CC2CCC2)C3)s1,-26.4
5,Cn1ncc2c1NC(=O)CC2c1cc2c(cc1Cl)OCO2 (configuration not stated),61.2
6,CCC(COC)NC(=O)N1CCC(n2ccc(C(F)(F)F)n2)CC1 (configuration not stated),-15.1
7,Cc1noc(C)c1CN(C)Cc1cnc(N2CCOCC2)nc1,39.4
8,COc1ncccc1NC(=O)N1CCC(CNC(C)=O)CC1,7.9
9,N[C@@H]1c2ccccc2C2(CCN(c3ncccc3C(F)(F)F)CC2)[C@H]1O,86.6
10,CS(=O)(=O)NCC1CCCN(C(=O)CCCc2ccccc2)C1 (configuration not stated),-0.18
11,Cn1cc(CNC2CCc3c(ccc(=O)n3Cc3ccncc3)C2)cn1 (configuration not stated),42.1
12,CCc1ccc(CNC(=O)NC(C)CN2CCOCC2)s1 (configuration not stated),-3.95
13,Cc1nncn1CCNC(=O)C(C)(C)c1cccc(Cl)c1,24.3
14,CCS(=O)(=O)N1CCC2(CC1)CN(c1ccsc1)C(=O)CO2,54.4
15,Cc1cc(=O)n(CC(=O)NCC2CCCO2)c(-c2ccccc2)n1 (configuration not stated),21
16,Cc1ccc(OCC(O)CN(C)CC(=O)NC(C)C)c(C)c1 (configuration not stated),33
17,CCN1Cc2nccn2CC(COCc2csc(C)n2)C1 (configuration not stated),8.66
18,CN(Cc1nc(CC2CC2)no1)CC1Cc2ccccc2O1 (configuration not stated),12.6
19,COCCN(Cc1cccnc1)c1nc(C)nc2oc(C)nc12,44.3
20,CN1CC2(CCN(S(=O)(=O)C3CC3)CC2)c2ccccc21,58.5
21,COc1c(CNCCC(=O)NC2CCCC2)c(C(C)C)nn1C,21
22,Cc1ccc(N2CCC(NC(C)c3cccs3)CC2)nc1 (configuration not stated),22.9

row,Compound,INHIBITION [%]
1,CC(C)CC(=O)N1CC(=O)N(CCc2ccccc2)CC(O)C1 (configuration not stated),0.284
2,Cc1cc(C(=O)N2CC[C@@H]3CN(CCC(C)C)S(=O)(=O)[C@@H]3CC2)no1,6.27
3,FC1(F)CCN(Cc2ccncc2)CC12CCN(c1cccnc1)C2 (configuration not stated),91.9
4,CCOC1CCCN(C(=O)c2ccccc2NCc2cccnc2)C1 (configuration not stated),16.8
5,Cn1nccc1-c1ccc2nc(C3CCN(CCO)CC3)nn2c1,33.4
6,CCn1nc(C)c(NC(=O)CN2CC[C@H](CO)[C@@H](O)C2)c1C,10.6
7,O=C(NCCCC(=O)N1Cc2ccccc2C1)NCc1nccs1,39.7
8,CC(C)N(C)S(=O)(=O)c1ccc2c(c1)CCN(C(=O)c1cscn1)C2,65.2
9,CCc1ccc(C(=O)N2CC[C@H](Oc3cccnc3C)[C@@H](O)CC2)cc1,78.2
10,CN(Cc1cnn(C)c1)C(=O)CCS(=O)(=O)c1ccc2c(c1)OCCO2,38
11,CN(C)c1cnn(CC(=O)N2CCN(c3ccccc3)CC2)c(=O)c1,53.7
12,Cc1cnc(CN(C)C2CCN(Cc3nc4ccccc4o3)C2)o1 (configuration not stated),13.3
13,CCN(CC)S(=O)(=O)c1ccc(C(=O)NC(C)(C#N)C2CC2)cc1 (configuration not stated),-5.1
14,O=C(N1CCCC1)C1(Cc2ccc(-c3cccs3)cc2)CCNC1 (configuration not stated),50.9
15,CCc1nnc2n1CCN(C(=O)c1ccc3cc[nH]c3c1)C2,-7.53
16,COc1cc(C2SC(C)=Nc3c2c(=O)[nH]n3C2CCCC2)ccc1O (configuration not stated),24.7
17,CC(C)n1nc(Cn2cccn2)c2c1CN(C1CCOCC1)C2,-33
18,Cc1cccc(CNC(Cc2ccsc2)c2nc(C)c(C)s2)n1 (configuration not stated),91.6
19,c1coc(CN2C[C@H](OCC3CCOCC3)[C@H]3COC[C@H]32)c1,21
20,Cc1cccc(OC2CCN(c3ccc(C#N)cn3)CC2)n1,51.1
21,Cc1n[nH]c(C2CN(CC(=O)NCCc3ccccc3C)CCO2)n1 (configuration not stated),43.1
22,Fc1cccc(F)c1Cn1c(C2CCNCC2)cc2cccnc21,54.9

row,Compound,INHIBITION [%]
1,Cc1ccc(N2CCC(Nc3ccc4nnc(C)n4n3)CC2)nc1,58.7
2,CC(C)c1nnc2n1CCN(CCC(=O)N1CCc3ccccc31)C2,13.7
3,COC(=O)CCC(=O)N1CCC2(CN(Cc3ccccc3)C2)C1,5.56
4,O=C(NS(=O)(=O)c1ccc(C2CCCCC2)cc1)C1COCCO1 (configuration not stated),46.4
5,Cc1cccc(C)c1NC(=O)c1cccc(N(C)S(C)(=O)=O)c1C,16.1
6,O=C(c1ccnc(N2CCOC(C(F)(F)F)C2)c1)N1CCCC1 (configuration not stated),7.77
7,O=C([C@H]1CCS(=O)(=O)[C@@H]2CN(Cc3ccc(F)cc3)C[C@H]12)N1CCCC1,12.7
8,CSc1ncc(C(=O)N2C[C@@H]3CC[C@H]2CN(S(=O)(=O)N(C)C)C3)cn1,-9.92
9,CO[C@H]1CN(C(=O)OC(C)(C)C)CC1NCc1ccn(C)c1 (some centres not stated),39.6
10,CN1CCOC(CNCc2coc(-c3ccccc3Cl)n2)C1 (configuration not stated),16.8
11,O[C@@H]1CC(CNCc2ccc(F)cc2)(COc2cccnc2)C[C@@H]1O (some centres not stated),38.1
12,O=C(Cc1cccnc1)N1CCC(OCc2ccccc2)CC1,7.84
13,Cc1nn(C)cc1-c1cc(C(=O)N2CCc3ncc(Cl)cc3C2)on1,7.15
14,c1cc(CN2CCO[C@H]3[C@H](OCCN4CCCC4)CC[C@@H]32)ccn1,38.2
15,CCOC(=O)N1CCN(C(=O)c2cc(-c3ccc(C)cc3)on2)CC1,23.4
16,O=C(c1cnc(-c2ccccn2)s1)N1CCCC1Cn1cccn1 (configuration not stated),-9.19
17,CN1CCC(Oc2ccc(-n3ccnc3-c3nccn3C)cc2)CC1,13
18,Cn1cc(CN2CCCC(CCc3ccccc3C(F)(F)F)C2)cn1 (configuration not stated),43
19,Cc1nc(CN2CCN(C(=O)c3ccc(=O)n(C)c3)CC2)cs1,-15.9
